We go through 13 compounds from PubChem BioAssay (NCATS).

Common to all, as to test: qHTS profiling for inhibitors of Plasmodium falciparum proliferation (AID 504749); note: nearly all actives have a fitted effect of over 60% in size
Conditions in all cases: P. falciparum in erythrocytes, SYBR Green DNA, 72 h; series mostly up to 28.7 µM
(In general: Quantitative high-throughput screening tests each substance at several concentrations.)

One test deals with CP297. A digest of the protocol: (§1)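 SYBR Green fluorescence (ex 485 nm, em 535 nm) reports parasite DNA after 72 h compound exposure of infected red cells at 0.3% parasitemia, 2.5% hematocrit; signal normalized to 0.29 uM artemisinin and vehicle wells.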
In another test the test system is CP305. The essentials:
as §1

For another test, the system named is CP315. A digest of the protocol:
as §1

The test system of the next test is CP325. The essentials: as §1
Another test deals with CP329. The essentials:
as §1

The next test has as its system CP335. The essentials:
as §1

The subject of another test is DFO2036. The essentials:
as §1

A further test deals with DIV14. A digest of the protocol: as §1
The subject of another test is DIV30. The essentials: as §1
The test system of another test is Dd2. The essentials: as §1
In the next test the test system is FAB9. A digest of the protocol:
as §1

The next test deals with GB4. A digest of the protocol: as §1
A further test relates to HB3. The essentials: as §1
A further test concerns ICS. The essentials: as §1
The test system of another test is JCK. A digest of the protocol: as §1
Another test has as its system N140. The essentials:
as §1

A further test relates to P93_24. A digest of the protocol:
as §1

Another test deals with P94_40. The essentials:
as §1

A further test concerns ECU. The essentials:
as §1

For another test, the system named is DIV17. The essentials:
as §1

Records with an inconclusive call do not appear. Active and inactive are the calls of the source. Calls come from the whole dose curve; as a rule, active = well fitted inhibition curve with a large enough effect; inconclusive = small, poorly fitted or top-dose-only effect; inactive = flat fitted curve, though single readings scatter.
Potency is the fitted concentration of half-maximal effect.

`O=C1c2ccccc2CN2C(=O)c3ccccc3CN12`: the Potency entry in the test with CP297, in the test with CP305, in the test with CP315, in the test with CP325, in the test with CP329 and with CP335 was “inactive” each time. The Potency result in the test on DFO2036, with DIV14, in the test on DIV30, with Dd2, in the test with FAB9 and in the test on GB4 was “inactive” in each case. In addition, the Potency result in the test with HB3, with ICS, in the test on JCK, with N140, with P93_24 and with P94_40 was “inactive” in each case.
Take `CCCCCc1ccc(C)cc1O`: the Potency result in the test with CP297, in the test on CP305, in the test with CP315, with CP325, with CP329 and in the test on CP335 was “inactive” each time. The Potency result with DFO2036, with DIV30, in the test on Dd2, in the test on ECU, in the test with FAB9 and in the test with HB3 was “inactive” in each case. Also, the Potency entry in the test with JCK, with N140, in the test on P93_24 and in the test with P94_40 was “inactive” in each case. Moreover, the Potency with ICS is 7.08 µM (active).
Consider `Cc1ccc(S(=O)(=O)O)cc1C`, for which the Potency result in the test with CP297, in the test on CP305, with CP315, with CP325, with CP329 and in the test on DFO2036 was “inactive” throughout. In addition, the Potency result with DIV14, in the test with DIV17, in the test on DIV30, in the test on Dd2, with ECU and with FAB9 was “inactive” in each case. In addition, the Potency entry with GB4, in the test on HB3, with ICS, in the test on JCK, in the test with N140 and with P93_24 was “inactive” each time. The Potency entry in the test on P94_40 is “inactive”.
As to `CC(C)=CCC/C(C)=C/C=C/C(C)=C/C=C/C(C)=C/C=C/C=C(C)/C=C/C=C(C)/C=C/C=C(\C)CCC=C(C)C`, the Potency entry in the test on CP297, in the test with CP305, in the test with CP315, with CP325, with CP329 and in the test on CP335 was “inactive” each time. The Potency result with DFO2036, in the test on DIV17, in the test with DIV30, in the test on Dd2, in the test on FAB9 and in the test with GB4 was “inactive” throughout. Besides, the Potency entry in the test on JCK and in the test with N140 was “inactive” throughout. Also, the Potency in the test on ICS was 11.2 µM (active).
Regarding `FC(F)(F)C(F)(F)C(F)(F)C(F)(F)C(F)(F)F`, the Potency entry in the test with CP297, in the test with CP305, in the test on CP315, in the test on CP325, in the test on CP329 and in the test on CP335 was “inactive” in each case. Besides, the Potency result in the test on DFO2036, in the test with DIV17, in the test on DIV30, in the test with Dd2, in the test with ECU and in the test on FAB9 was “inactive” each time. The Potency result in the test with GB4, with HB3, with ICS, with JCK, in the test with N140 and with P93_24 was “inactive” in each case. Further, the Potency result in the test on P94_40 is “inactive”.
Take `O=C(OCc1ccccc1)c1ccc(O)cc1`: the Potency entry with CP297, in the test with CP305, with CP315, in the test on CP325, with CP329 and in the test on CP335 was “inactive” each time. Moreover, the Potency result in the test on DFO2036, in the test on DIV17, in the test with DIV30, in the test on Dd2, in the test with ECU and in the test on FAB9 was “inactive” in each case. The Potency result in the test with GB4, with HB3, in the test with ICS, in the test on JCK, with N140 and with P93_24 was “inactive” throughout. Besides, the Potency result in the test on P94_40 was “inactive”.
Take `O=C1[O][Bi][O]c2ccccc21`: the Potency result in the test on CP297, in the test on CP305, in the test on CP315, in the test on CP325, in the test on CP329 and in the test on DFO2036 was “inactive” each time. The Potency result with DIV14, in the test on DIV17, in the test on DIV30, in the test on Dd2, in the test on ECU and in the test with FAB9 was “inactive” in each case. Further, the Potency entry in the test with GB4, in the test on HB3, with ICS, with JCK, in the test on N140 and in the test on P93_24 was “inactive” throughout. Further, the Potency result with P94_40 was “inactive”.
`CCSc1ccc2c(c1)N(CCCN1CCN(C)CC1)c1ccccc1S2`: the Potency result with CP297, in the test on CP305, in the test with CP315, in the test on CP325, with CP329 and in the test on CP335 was “inactive” throughout. In addition, the Potency result in the test on DFO2036, in the test on DIV30, in the test with Dd2, with ECU, with FAB9 and with HB3 was “inactive” in each case. The Potency result in the test on JCK, in the test on N140, in the test with P93_24 and with P94_40 was “inactive” throughout.
In the case of `CCC(O)c1ccccc1` (configuration not stated), the Potency entry with CP297, with CP305, in the test on CP315, in the test on CP325, in the test with CP329 and in the test with DFO2036 was “inactive” throughout. The Potency result in the test with DIV14, in the test on DIV17, with DIV30, with Dd2, in the test on ECU and in the test on FAB9 was “inactive” in each case. The Potency result in the test on GB4, with HB3, in the test on ICS, with JCK, with N140 and in the test on P93_24 was “inactive” in each case. In addition, the Potency entry in the test on P94_40 is “inactive”.
`Nc1ccc(N=Nc2ccccc2)c(N)n1`: the Potency result with CP297, with CP305, in the test on CP315, in the test with CP325, in the test on CP329 and in the test with DFO2036 was “inactive” in each case. Moreover, the Potency entry in the test with DIV14, in the test with DIV17, with DIV30, in the test on Dd2, with HB3 and in the test with ICS was “inactive” throughout. Besides, the Potency entry in the test on JCK, in the test with P93_24 and in the test on P94_40 was “inactive” each time. Also, in the test on GB4, the Potency was 13.5 µM (active).
As for `CC(/C=C/C=C(\C)C(=O)O[C@@H]1O[C@H](CO[C@@H]2O[C@H](CO)[C@@H](O)[C@H](O)[C@H]2O)[C@@H](O)[C@H](O)[C@H]1O)=C\C=C\C=C(C)\C=C\C=C(/C)C(=O)O[C@@H]1O[C@H](CO[C@@H]2O[C@H](CO)[C@@H](O)[C@H](O)[C@H]2O)[C@@H](O)[C@H](O)[C@H]1O`, the Potency result with CP297, in the test with CP305, with CP315, with CP325, in the test on CP329 and in the test with CP335 was “inactive” in each case. In addition, the Potency entry in the test on DFO2036, in the test with DIV17, with DIV30, with Dd2, with ECU and in the test on FAB9 was “inactive” throughout. The Potency result in the test on GB4, with HB3, with ICS, with JCK, with N140 and in the test with P93_24 was “inactive” each time. In the test on P94_40, the Potency entry was “inactive”.
In the case of `OC1OC[C@@H](O)[C@H](O)[C@@H]1O` (some centres not stated), the Potency result in the test on CP297, in the test on CP305, in the test with CP315, in the test with CP325, with CP329 and in the test with DFO2036 was “inactive” in each case. The Potency result in the test with DIV14, with DIV17, in the test with DIV30, with Dd2, in the test with ECU and in the test with FAB9 was “inactive” in each case. Moreover, the Potency result in the test on GB4, in the test on HB3, in the test on ICS, in the test with JCK, in the test on N140 and in the test with P93_24 was “inactive” in each case. Further, in the test on P94_40, the Potency result was “inactive”.
For `O=[N+]([O-])c1c(Cl)cccc1-c1c[nH]cc1Cl`, the Potency entry in the test with CP297, in the test on CP305, in the test on CP315, with CP325, in the test with CP329 and in the test on CP335 was “inactive” each time. Besides, the Potency entry in the test on DFO2036, in the test on DIV17, in the test with DIV30, in the test on Dd2, in the test with ECU and in the test on FAB9 was “inactive” in each case. The Potency entry in the test on GB4, with HB3, with JCK, in the test with N140 and in the test with P93_24 was “inactive” throughout.
